Experimental data as given in PubChem BioAssay (EPA / NIEHS).
Several values for one entry are separate records, joined by “and”; a condition that tells them apart may be missing. Equal values may be shown once. Records with an inconclusive call do not appear. A structure can be active in one record and inactive in another. Activity calls are given as the source filed them. Rule for the calls, unless noted: active = hit-call score of the fitted dose curve at least 0.9, where 1 is the maximum; inconclusive = response in the unintended direction; inactive = score below 0.9.

Key:
[1] = biological target: human Peroxisome Proliferator-activated Receptor delta (PPARd), PPARD (gene 5467) (UniProt Q03181); assay: ATG_PPARd_TRANS: Attagene TRANS-FACTORIAL HepG2 Assay for human Peroxisome Proliferator-activated Receptor delta (PPARd) (AID 2283002)
Chain of human Peroxisome Proliferator-activated Receptor delta (PPARd), PPARD (gene 5467) (Q03181 whole entry, looked up, the tested form may be a part): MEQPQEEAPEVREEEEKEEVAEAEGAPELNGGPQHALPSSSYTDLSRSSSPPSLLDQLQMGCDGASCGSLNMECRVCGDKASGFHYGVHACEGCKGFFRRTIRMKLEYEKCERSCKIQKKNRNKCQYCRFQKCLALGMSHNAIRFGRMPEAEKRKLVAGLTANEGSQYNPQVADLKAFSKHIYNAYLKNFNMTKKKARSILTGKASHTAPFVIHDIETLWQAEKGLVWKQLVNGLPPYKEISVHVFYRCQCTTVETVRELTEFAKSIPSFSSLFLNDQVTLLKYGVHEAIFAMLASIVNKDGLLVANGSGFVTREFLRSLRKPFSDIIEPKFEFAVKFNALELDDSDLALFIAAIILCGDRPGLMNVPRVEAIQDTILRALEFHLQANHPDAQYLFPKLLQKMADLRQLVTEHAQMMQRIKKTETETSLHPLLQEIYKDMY
Procedure, shortened: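 HepG2 cells transiently transfected with multiplexed GAL4-UAS reporter units and exogenous chimeric NR-Gal4 proteins; 24 h compound exposure. Reporter mRNA measured by RT-PCR, 6-FAM labelling, HpaI digestion and capillary electrophoresis; gain of signal versus DMSO.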

[2] = read-out: Intercellular Adhesion Molecule 1 (ICAM1), ICAM1 (gene 3383); assay: BSK_3C_ICAM1: BioMAP Diversity Plus: 3C Assay for Intercellular Adhesion Molecule 1 (ICAM1) Biomarker Activity (AID 2283003; active = hit-call score of the fitted dose curve at least 0.9, where 1 is the maximum; inactive = score below 0.9); settings: primary human endothelial cells (HUVEC); actives raise or lower the signal
Procedure, shortened: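 Human vascular endothelial primary cells, 3C conditions, 24 h treatment. ICAM-1 by ELISA.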

[3] = biological target: human Retinoic Acid Receptor beta (RARb), RARB (gene 5915) (UniProt P10826); assay: ATG_RARb_TRANS: Attagene TRANS-FACTORIAL HepG2 Assay for human Retinoic Acid Receptor beta (AID 2283004)
Chain of human Retinoic Acid Receptor beta (RARb), RARB (gene 5915) (P10826 whole entry, looked up, the tested form may be a part): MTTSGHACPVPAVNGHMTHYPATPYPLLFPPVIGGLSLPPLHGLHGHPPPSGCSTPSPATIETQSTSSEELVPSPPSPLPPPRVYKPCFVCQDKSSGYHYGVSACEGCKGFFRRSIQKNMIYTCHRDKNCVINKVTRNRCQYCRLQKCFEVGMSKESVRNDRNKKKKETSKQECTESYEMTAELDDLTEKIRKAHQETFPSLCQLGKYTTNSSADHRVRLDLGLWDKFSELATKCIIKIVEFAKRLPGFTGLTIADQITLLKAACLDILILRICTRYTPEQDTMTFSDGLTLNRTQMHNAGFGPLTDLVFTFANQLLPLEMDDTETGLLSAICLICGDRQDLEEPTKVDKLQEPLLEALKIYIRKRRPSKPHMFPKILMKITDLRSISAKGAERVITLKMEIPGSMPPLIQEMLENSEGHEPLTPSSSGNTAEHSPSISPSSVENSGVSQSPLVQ
Procedure, shortened: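 Readout is reporter mRNA induction: RNA reverse-transcribed, PCR-amplified, FAM-labelled, HpaI-cut and resolved by capillary electrophoresis. Transiently transfected HepG2 cells carrying exogenous NR–Gal4 chimeras were dosed for 24 h; activity fitted upward relative to DMSO.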

[4] = biological target: Retinoic acid receptor alpha (Homo sapiens) (UniProt P10276); assay: ATG_RARa_TRANS: Attagene TRANS-FACTORIAL HepG2 Assay for human Retinoic Acid Receptor alpha (RARa) (AID 2283005)
Chain of Retinoic acid receptor alpha (Homo sapiens) (P10276 whole entry, looked up, the tested form may be a part): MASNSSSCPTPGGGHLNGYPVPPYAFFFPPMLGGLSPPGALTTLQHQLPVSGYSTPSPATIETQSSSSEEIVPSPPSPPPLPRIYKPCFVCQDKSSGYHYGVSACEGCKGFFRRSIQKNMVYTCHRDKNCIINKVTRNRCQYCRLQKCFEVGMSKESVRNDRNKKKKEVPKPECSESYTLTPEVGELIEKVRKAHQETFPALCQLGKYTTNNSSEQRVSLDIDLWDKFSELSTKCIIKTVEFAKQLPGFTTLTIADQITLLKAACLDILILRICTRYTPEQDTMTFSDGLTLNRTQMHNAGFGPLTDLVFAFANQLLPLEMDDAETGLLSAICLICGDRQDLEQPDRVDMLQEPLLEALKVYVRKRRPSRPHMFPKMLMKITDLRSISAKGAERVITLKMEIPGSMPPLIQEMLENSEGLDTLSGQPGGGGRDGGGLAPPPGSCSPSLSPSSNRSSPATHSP
Procedure, shortened: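 HepG2 cells transiently transfected with multiple reporter units expressing chimeric RARα-GAL4 fusion, with GAL4-UAS-driven reporters. After 24 h compound exposure, reporter mRNA induction quantified by RT-PCR and capillary electrophoresis with fluorescent labeling; gain-of-signal fitted relative to DMSO control.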

[5] = BSK_3C_Proliferation: Cell Proliferation Assessment in the BioMAP Diversity Plus: 3C Assay (AID 2283006; active = hit-call score of the fitted dose curve at least 0.9, where 1 is the maximum; inactive = score below 0.9;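 for AC50: potency may reflect either rise or fall in cell number versus DMSO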); settings: primary human endothelial cells (HUVEC)
Procedure, shortened: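 Proliferation of human vascular endothelial primary cells after 48 h dosing, quantified as SRB-stained protein at 560 nm relative to DMSO.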

[6] = biological target: Peroxisome proliferator-activated receptor gamma (Homo sapiens) (UniProt P37231); assay: ATG_PPARg_TRANS: Attagene TRANS-FACTORIAL HepG2 Assay for human Peroxisome Proliferator-activated Receptor-gamma (PPARg) (AID 2283007)
Chain of Peroxisome proliferator-activated receptor gamma (Homo sapiens) (P37231 whole entry, looked up): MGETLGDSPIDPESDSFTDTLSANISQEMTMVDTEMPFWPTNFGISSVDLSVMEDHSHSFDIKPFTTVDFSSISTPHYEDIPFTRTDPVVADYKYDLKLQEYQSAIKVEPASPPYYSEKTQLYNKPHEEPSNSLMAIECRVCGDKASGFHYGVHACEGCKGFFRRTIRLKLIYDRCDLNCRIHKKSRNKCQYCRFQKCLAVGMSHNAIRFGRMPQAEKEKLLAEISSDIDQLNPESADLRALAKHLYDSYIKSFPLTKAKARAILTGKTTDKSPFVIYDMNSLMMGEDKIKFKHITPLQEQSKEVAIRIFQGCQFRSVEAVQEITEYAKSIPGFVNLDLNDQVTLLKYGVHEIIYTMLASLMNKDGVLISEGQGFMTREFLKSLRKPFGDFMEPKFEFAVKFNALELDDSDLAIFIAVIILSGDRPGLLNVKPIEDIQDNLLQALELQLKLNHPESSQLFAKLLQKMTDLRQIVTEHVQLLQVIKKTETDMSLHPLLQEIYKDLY
Procedure, shortened: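 Twenty-four hours after chemical dosing of transiently transfected HepG2 cells, isolated RNA was converted to cDNA, reporter sequences amplified and 6-FAM-labelled, then HpaI-digested and analysed by capillary electrophoresis. Signal increase against DMSO was fitted.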

[7] = biological target: Nuclear receptor subfamily 1 group I member 2 (Homo sapiens) (UniProt O75469); assay: ATG_PXR_TRANS: Attagene TRANS-FACTORIAL HepG2 Assay for human Pregnane X Receptor (PXR) (AID 2283008)
Chain of Nuclear receptor subfamily 1 group I member 2 (Homo sapiens) (O75469 whole entry, looked up, the tested form may be a part): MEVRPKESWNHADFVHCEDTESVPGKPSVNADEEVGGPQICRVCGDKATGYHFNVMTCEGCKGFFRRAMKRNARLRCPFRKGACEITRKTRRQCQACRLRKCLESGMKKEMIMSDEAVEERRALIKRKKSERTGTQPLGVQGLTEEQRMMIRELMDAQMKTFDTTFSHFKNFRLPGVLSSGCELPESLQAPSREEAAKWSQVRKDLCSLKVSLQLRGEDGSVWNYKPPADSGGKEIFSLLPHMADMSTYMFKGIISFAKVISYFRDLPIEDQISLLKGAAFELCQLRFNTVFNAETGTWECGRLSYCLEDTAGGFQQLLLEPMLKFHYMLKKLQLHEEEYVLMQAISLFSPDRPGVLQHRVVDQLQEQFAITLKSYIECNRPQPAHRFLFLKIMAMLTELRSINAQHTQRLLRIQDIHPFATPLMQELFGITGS
Procedure, shortened: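 HepG2 cells transiently transfected with GAL4-UAS reporter units and PXR-Gal4 chimera, exposed 24 h. Reporter mRNA quantified by RT-PCR, fluorescent labelling, HpaI digestion and capillary electrophoresis; gain of signal vs DMSO.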

[8] = biological target: human RAR-related Orphan Receptor gamma (RORg), RORC (gene 6097) (UniProt P51449); assay: ATG_RORg_TRANS: Attagene TRANS-FACTORIAL HepG2 Assay for human RAR-related Orphan Receptor gamma (RORg) (AID 2283011)
Chain of human RAR-related Orphan Receptor gamma (RORg), RORC (gene 6097) (P51449 whole entry, looked up, the tested form may be a part): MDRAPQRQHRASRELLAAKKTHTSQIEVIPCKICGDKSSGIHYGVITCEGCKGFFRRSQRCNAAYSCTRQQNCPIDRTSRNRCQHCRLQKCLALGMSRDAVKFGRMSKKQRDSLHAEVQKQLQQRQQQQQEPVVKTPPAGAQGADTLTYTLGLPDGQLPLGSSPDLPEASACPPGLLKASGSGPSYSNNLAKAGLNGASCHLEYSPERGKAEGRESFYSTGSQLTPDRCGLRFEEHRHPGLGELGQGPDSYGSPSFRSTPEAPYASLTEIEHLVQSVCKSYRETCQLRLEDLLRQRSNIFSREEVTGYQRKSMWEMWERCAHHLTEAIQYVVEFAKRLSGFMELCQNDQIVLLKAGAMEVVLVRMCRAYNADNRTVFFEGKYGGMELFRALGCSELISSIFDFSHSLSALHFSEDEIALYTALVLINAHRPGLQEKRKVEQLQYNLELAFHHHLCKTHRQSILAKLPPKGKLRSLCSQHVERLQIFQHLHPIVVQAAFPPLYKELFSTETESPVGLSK
Procedure, shortened: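 Transient MRTU transfection of HepG2 (TRANS format, exogenous NR-Gal4 chimera). 24 h dosing. Total RNA → oligo(dT) RT → PCR → 6-FAM labelling → HpaI cut → CE. Gain vs DMSO.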

[9] = biological target: human Retinoic Acid Receptor gamma (RARg), RARG (gene 5916) (UniProt P13631); assay: ATG_RARg_TRANS: Attagene TRANS-FACTORIAL HepG2 Assay for human Retinoic Acid Receptor gamma (RARg) (AID 2283009)
Chain of human Retinoic Acid Receptor gamma (RARg), RARG (gene 5916) (P13631 whole entry, looked up, the tested form may be a part): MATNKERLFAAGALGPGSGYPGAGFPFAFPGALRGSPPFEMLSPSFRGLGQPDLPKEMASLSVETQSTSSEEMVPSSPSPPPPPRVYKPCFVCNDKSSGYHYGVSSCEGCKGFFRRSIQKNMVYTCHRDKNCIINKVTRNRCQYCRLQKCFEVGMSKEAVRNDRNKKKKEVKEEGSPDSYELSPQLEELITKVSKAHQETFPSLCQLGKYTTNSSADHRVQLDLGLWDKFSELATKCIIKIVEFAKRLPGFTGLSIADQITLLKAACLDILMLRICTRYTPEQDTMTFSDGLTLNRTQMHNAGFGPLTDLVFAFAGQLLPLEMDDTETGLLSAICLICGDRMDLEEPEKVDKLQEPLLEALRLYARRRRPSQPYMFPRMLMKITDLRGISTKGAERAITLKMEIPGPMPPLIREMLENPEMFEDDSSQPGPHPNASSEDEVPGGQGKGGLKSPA
Procedure, shortened: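 HepG2, RARg-GAL4 TRANS system, 24 h exposure; reporter mRNA by RT-PCR + CE fluorescence; increase over DMSO.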

[10] = biological target: human RAR-related Orphan Receptor beta (RORb), RORB (gene 6096) (UniProt Q92753); assay: ATG_RORb_TRANS: Attagene TRANS-FACTORIAL HepG2 Assay for human RAR-related Orphan Receptor beta (RORb) (AID 2283010)
Chain of human RAR-related Orphan Receptor beta (RORb), RORB (gene 6096) (Q92753 whole entry, looked up, the tested form may be a part): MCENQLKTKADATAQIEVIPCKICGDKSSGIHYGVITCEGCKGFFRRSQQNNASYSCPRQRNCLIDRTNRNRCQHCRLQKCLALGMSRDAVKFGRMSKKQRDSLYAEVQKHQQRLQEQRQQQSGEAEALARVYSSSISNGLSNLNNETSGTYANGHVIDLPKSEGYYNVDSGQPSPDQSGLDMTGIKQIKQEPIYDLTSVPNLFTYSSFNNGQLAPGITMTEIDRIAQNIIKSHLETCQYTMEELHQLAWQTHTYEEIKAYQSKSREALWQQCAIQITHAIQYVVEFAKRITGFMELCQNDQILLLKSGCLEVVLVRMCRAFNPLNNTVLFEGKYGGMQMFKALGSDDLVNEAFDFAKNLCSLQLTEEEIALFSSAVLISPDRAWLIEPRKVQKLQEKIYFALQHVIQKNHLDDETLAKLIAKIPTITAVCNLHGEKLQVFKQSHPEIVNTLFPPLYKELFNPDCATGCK
Procedure, shortened: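 In this TRANS-format test, human HepG2 cells express chimeric NR-Gal4 fusion proteins driving GAL4-UAS reporters. After 24 h dosing, reporter transcripts are measured by fluorescent RT-PCR/capillary electrophoresis, with DMSO as negative control.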

Measured: AC50

C[C@]12CC[C@@H]3c4ccc(O)cc4CC[C@H]3[C@@H]1C[C@@H](O)[C@@H]2O
not listed: [9] | [10]
inactive: all other assays above

CCCCC(CC)C(=O)O (configuration not stated)
inactive: [1] | [2] | [5] | [6] | [7]

O=C(O)C(F)(F)OC(F)(F)C(F)(F)OC(F)(F)C(F)(F)OC(F)(F)C(F)(F)C(F)(F)C(F)(F)F
active: [2] 45.4 µM and 53.1 µM | [5] 18 µM and 18.4 µM | [6] 13.1 µM and 19.1 µM | [7] 16.5 µM and 19.4 µM
inactive: all other assays above

Oc1ccc(Cc2ccccc2O)cc1
active: [5] 15.9 µM
inactive: [1] | [2] | [5] | [6] | [7]

O=P(O)(O)CCC(F)(F)C(F)(F)C(F)(F)C(F)(F)C(F)(F)C(F)(F)C(F)(F)C(F)(F)F
active: [5] 30 µM and 30.1 µM
not listed: [7] | [9]
inactive: all other assays above

CCCCCc1ccc(O)cc1
active: [2] 15.9 µM | [5] 10.5 µM | [6] 41.4 µM | [7] 20.7 µM
inactive: [1] | [3] | [10] | [8]

C=CC(=C)CC/C=C(\C)CCC=C(C)C
active: [7] 6.93 µM
not listed: [6] | [9]
inactive: all other assays above

O=C(NCc1ncc(C(F)(F)F)cc1Cl)c1c(Cl)cccc1Cl
active: [6] 13.7 µM | [7] 0.675 µM
not listed: [8] | [10]
inactive: all other assays above

CC[N+](CC)(CC)Cc1ccccc1
not listed: [6]
inactive: all other assays above

COC1=CC(=O)C[C@@H](C)[C@]12Oc1c(Cl)c(OC)cc(OC)c1C2=O
active: [5] 28.3 µM
inactive: [1] | [2] | [6] | [7] | [9]

O=P(O)(O)CCC(F)(F)C(F)(F)C(F)(F)C(F)(F)C(F)(F)C(F)(F)F
not listed: [4] | [7]
inactive: all other assays above

C=CC(=O)OCCC(F)(F)C(F)(F)C(F)(F)C(F)(F)C(F)(F)C(F)(F)C(F)(F)C(F)(F)F
inactive: [1] | [2] | [5] | [6] | [7] | [10]

OCCN1CN(CCO)CN(CCO)C1
active: [2] 29.4 µM | [5] 24.2 µM
not listed: [7]
inactive: all other assays above

O=C(O)CCC(F)(F)C(F)(F)C(F)(F)C(F)(F)C(F)(F)F
active: [6] 82.5 µM
inactive: [1] | [2] | [5] | [6] | [7] | [10]

C=COC(=O)C(C)(C)CCCCCC
active: [2] 30.7 µM | [5] 26.7 µM | [7] 36.5 µM
inactive: [1] | [6]

O=C(O)CCC(F)(F)C(F)(F)C(F)(F)C(F)(F)C(F)(F)C(F)(F)F
active: [6] 73.4 µM
not listed: [3] | [4] | [9]
inactive: all other assays above

Cc1cccc2c1ccc1ccccc12
active: [5] 20 µM | [7] 11.2 µM
not listed: [8]
inactive: all other assays above

Oc1c(Cl)cc(Cl)cc1Sc1cc(Cl)cc(Cl)c1O
inactive: [1] | [9] | [10] | [8]
active: [2] 33.5 µM and 34.8 µM | [5] 5.56 µM and 4.63 µM | [6] 2.69 µM | [7] 1.9 µM

O=S(=O)(O)C(F)(F)C(F)(F)C(F)(F)C(F)(F)C(F)(F)C(F)(F)C(F)(F)C(F)(F)C(F)(F)C(F)(F)F
active: [5] 13.3 µM
inactive: all other assays above

NC(=NCCCCCCN=C(N)/N=C(\N)Nc1ccc(Cl)cc1)/N=C(\N)Nc1ccc(Cl)cc1
inactive: [1] | [6] | [7] | [10] | [8]
active: [1] 24.5 µM | [2] 10.5 µM | [5] 4.95 µM | [6] 8.54 µM

O=C(CC(=O)C(F)(F)C(F)(F)C(F)(F)F)c1cccs1
inactive: [1] | [4] | [7] | [9] | [10]
active: [2] 46.2 µM and 50 µM | [5] 15.1 µM and 16.5 µM | [6] 5.3 µM and 10.5 µM | [7] 13.9 µM
